According to PubChem BioAssay AID588334 (Broad Institute, 2011):
Among all 300,000 compounds or so, about 2,300 (0.77%) were called active. The sample holds actives, similar compounds and a random draw of the others, so the mix is not that of the screen.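 Rule for the calls: active = mean activation of at least 80% with every replicate also reaching 80%; inconclusive = mean reaches 80% but some replicate falls short; inactive = the rest.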 Where a SMILES comes first, the peptide text is derived from it. [ ]: non-standard residue; d: D form. ξ: configuration not given here. Ac5c = NC1(C(=O)O)CCCC1; ξS = NC(CO)C(=O)O

Assay: MITF-driven TRPM1 luciferase induction in melanoma cells – cell-based, SK-MEL-5, single point, primary screen (AID 588334);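 note: 0% = neutral control wells and 100% = parthenolide positive control wells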
Conditions: SK-MEL-5 TRPM1-promoter luciferase, 24 h; at 12.5 µM; active compounds read high; % of positive control, neutral wells = 0

Compound	activation
COc1ccc(C2=Nn3c(nnc3-c3ccccc3OC)SC2)cc1OC1CCCC1	-62.2% (inactive)
CCCOc1ccc(C(=O)NCCc2ccccc2)cc1	-2.06% (inactive)
COc1ccccc1-c1nnc(NC(=O)c2ccc3ncsc3c2)o1	-3.99% (inactive)
NC(=O)C1(Nc2ccc(-c3ccccc3)cc2)CCCC1	5.06% (inactive)
Cc1ccccc1OCC(=O)Nc1ccc(S(=O)(=O)N2CCOCC2)cc1	-5.13% (inactive)
COc1ccc(-c2c(C#Cc3ccccc3)c3ccccc3n2C)cc1	85.9% (active)
Cc1cc(NC(=O)c2ccc(F)cc2)ccc1NC(=O)c1ccco1	10.4% (inactive)
COc1ccc(CCC(=O)Nc2ccc(Cl)c(S(=O)(=O)N3CCOCC3)c2)cc1OC	-5.06% (inactive)
O=C(Nc1nnc(C2CC2)s1)c1cc(Cl)sc1Cl	6.39% (inactive)
CCc1ccc(C(=O)COC(=O)c2ccco2)cc1	99.6% (active)
COc1ccc(CC(=O)N[C@@H]2c3cc(OC)c(OC)cc3C[C@H]2OCc2ccccc2)cc1	-0.621% (inactive)
C/C(=C\C(=O)c1cccnc1)Nc1ccc(C)c(C)c1	104% (active)
COc1ccc(-c2noc(CCC(=O)N3CCN(c4cccc(C)c4)CC3)n2)cc1	0.066% (inactive)
CC(=C/c1ccccc1)/C=N/NC(=O)c1cc(C)oc1C	25.1% (inactive)
COc1ccc(N=C(C)c2sc3ccccc3c2O)cc1	123% (active)
Cc1cc2c(cc1C)NC1(C[C@H]3CCC(=O)N4CC[C@@H](C1)[C@@H]34)C(=NC(C)(C)CC(C)(C)C)N2 (some centres not stated)	-10% (inactive)
COc1ccc(CN2CCN(C(=O)c3cc(C4CC4)nn3-c3ccccc3)CC2)cc1F	-1.05% (inactive)
O=C(Cc1ccc(NC(=O)C2CCCN(C(=O)CCc3ccccc3)C2)cc1)Nc1ccc(C(=O)N2CCOCC2)cc1 (configuration not stated)	8.07% (inactive)
COc1cc(C(=O)N2CCN(S(=O)(=O)c3ccc(C(C)C)cc3)CC2)ccc1OCC(=O)N1CCOCC1	-0.869% (inactive)
CS(=O)(=O)N1CCc2cc(C(=O)Nc3ccccc3)ccc21	49.3% (inactive)
COc1ccc2c(c1)C(=O)CC(c1ccccc1)O2 (configuration not stated)	54.8% (inactive)
COc1cccc(-c2noc(C3CCCN(C(=O)c4ccc(F)cc4)C3)n2)c1 (configuration not stated)	-11.5% (inactive)
CSc1ccccc1OCc1cc(C(=O)N(C)CCc2c(C)n[nH]c2C)no1	1.76% (inactive)

Compound	activation
O=C(COC(=O)c1cccs1)NCc1cccs1	3.86% (inactive)
O=C(Nc1cccc(S(=O)(=O)N2CCOCC2)c1)C12CC3CC(CC(C3)C1)C2	12.4% (inactive)
O=C(Nc1ccc(O)cc1)c1ccc(NC(=O)c2ccco2)cc1	30.3% (inactive)
Cc1occc1C(=O)NNC(=S)NCC(C)C	-2.13% (inactive)
COc1cc(O)c2c(=O)c3c(O)c(O)ccc3oc2c1OC	2.79% (inactive)
Cc1cc(CN(C)C(=O)c2cc(COc3ccc(C)c(C)c3)on2)n[nH]1	11.7% (inactive)
CC[C@]12c3[nH]c4ccc(Cl)cc4c3CCN1C(=O)[C@@H](CC(=O)NCCCOC)C[C@@H]2C(=O)N1CCN(C(=O)C2CC2)CC1	-3.13% (inactive)
NN=C(NN=Cc1ccccc1)c1ccccc1	35.2% (inactive)
Cc1ccc(NC(=S)NCc2ccccc2Cl)c(C)c1	-11.2% (inactive)
O=C(Cc1ccc(Cl)cc1)c1ccccc1	89.3% (active)
Cc1cc(NC(=O)c2cc3ccccc3o2)no1	-6.37% (inactive)
Cc1nn(-c2ccc([N+](=O)[O-])cc2)c(N)c1-c1ccccc1	97.5% (active)
COc1ccc(Nc2ncnc3sc(C)cc23)cc1	68.5% (inactive)
FC(F)(F)c1cccc(Nc2ncnc3ccccc23)c1	0.633% (inactive)
CC(C)COC(=O)c1ccc(NC(=O)C2C3C=CC(C3)C2C(=O)O)cc1 (configuration not stated)	105% (active)
Cc1c(C(N)=O)sc2ncn(CCOc3ccccc3)c(=O)c12	17.3% (inactive)
O=c1c2ccccc2c(-c2ccc(F)cc2)nn1-c1ccc(C(F)(F)F)cc1	-11.9% (inactive)
Cc1cc(C(=O)N/N=C\C(Br)=C\c2ccccc2)c(C)o1	15.4% (inactive)
C[C@H](O)[C@@H]1C(=O)N2CCc3ccc(N4CCOCC4)cc3[C@@H]2C[C@@H]1N(C)C(=O)C(C)(C)C	3.72% (inactive)
Cc1ccc(-c2cc(C(=O)N3CCc4ccccc4C3)no2)cc1	-5% (inactive)
CC(C)(C)c1ccc(/C=C/C(=O)Nc2ncccn2)cc1	118% (active)
Cc1ccc(OCc2cc(C(=O)N(C)CCc3ccccc3)no2)cc1C	111% (active)
Cc1c(CCC(=O)O)c(=O)oc2cc(OCc3ccc(Br)cc3)ccc12	-2.55% (inactive)

Compound	activation
COc1cccc(CC(=NO)c2cccc(OC)c2)c1	1.7% (inactive)
Cc1cccc(NC(=O)COc2ccc(Br)cc2C)n1	198% (active)
COC(=O)CCC(=O)N1CCCC(CO)(Cc2ccccc2)C1 (configuration not stated)	94.6% (active)
Cc1cccc(C)c1NC(=O)CNC(=O)c1ccc2c(c1)OCCO2	4.28% (inactive)
CSc1ccccc1OCc1cc(C(=O)N2C[C@H]3CC[C@H]2C3)no1	91.7% (active)
CCCCN(C(=O)CSCc1ccc(C)cc1)c1c(N)n(Cc2ccccc2)c(=O)[nH]c1=O	15.5% (inactive)
COc1ccccc1-c1nnc2n1N=C(c1ccc(OC(F)F)c(OCC3CC3)c1)CS2	3.16% (inactive)
O=C(COC(=O)c1ccco1)NCc1ccc(Cl)cc1	-14.2% (inactive)
C=CCCC(=O)N1C[C@H]2CON(C)[C@H]2C[C@H]1c1cccc(Nc2ccccc2)c1	17.1% (inactive)
CCOC(=O)C(CO)NC(=O)C1(NC(C)=O)CCCC1 (configuration not stated) (Ac-[Ac5c]-[ξS]-OEt)	14.3% (inactive)
O=C(Nc1c(Br)cc2c(c1Br)Cc1cc([N+](=O)[O-])ccc1-2)C(Cl)Cl	-16.6% (inactive)
Cc1ccc(NC(=O)COc2ccc(/C=N\NC(=O)c3cccnc3)cc2)cc1C	13.6% (inactive)
Cc1ccc(NC(=O)c2oc(=O)c3ccccc3c2-c2ccccc2)c(C)c1	-8.24% (inactive)
CN(c1ccc(C(=O)NCCC2=CCCCC2)cc1)S(C)(=O)=O	45.6% (inactive)
O=C1NC[C@@H](c2ccccc2)OC(=O)[C@H](Cc2ccc(F)cc2)CC/C=C/C[C@H]1CC(=O)N(CCO)Cc1ccccc1	-2.43% (inactive)
O=C(NN=Cc1ccccc1O)NN=Cc1ccccc1O	-21.8% (inactive)
Cn1c(-c2ccc(C(F)(F)F)cc2)cc2onc(-c3ccccc3)c2c1=O	126% (active)
Cc1ccccc1OCC(=O)Nc1ccc(N2CCN(C(=O)C(C)C)CC2)c(Cl)c1	-59.2% (inactive)
O=C(CN1CCN(c2ccccn2)CC1)N1CCc2ccccc21	19.8% (inactive)
CCN(CC)S(=O)(=O)c1cccc(NC(=O)c2ccc(S(=O)(=O)N3CCCC3)cc2)c1	-10.8% (inactive)
O=C(NCc1cccnc1)C(=O)Nc1nc(-c2ccccc2)cs1	54.4% (inactive)
Cc1cccc(C=CC(=O)c2ccc(Cl)cc2)c1	35.1% (inactive)
COCCCNC(=S)NC(=O)c1ccccc1	17.9% (inactive)

Compound	activation
COC(=O)CSc1nc(C)c2ccc(OC)cc2n1	16.3% (inactive)
O=C(COC(=O)c1ccc2c(c1)OCCO2)NCc1ccccc1Cl	4.3% (inactive)
COC(=O)c1cc(NC(=O)C2C3C=CC(C3)C2C(=O)O)cc(C(=O)OC)c1 (configuration not stated)	14.6% (inactive)
Cc1nc2cc(NC(=O)NC3CC3)ccc2n1C	13.8% (inactive)
Cc1ccc(-c2nc(-c3ccncc3)no2)c(C)c1	70.8% (inactive)
C=CC[C@@H](Cc1ccc(F)cc1)C(=O)OC[C@H]1CCCN1C(=O)[C@H](CC=C)CC(=O)N(CCO)Cc1ccccc1	12.6% (inactive)
C[C@H](CO)N1C[C@H](C)[C@H](CN(C)CC2CC2)Oc2ccc(NC(=O)CCN3CCOCC3)cc2C1=O	4.29% (inactive)
CC1(C)C[C@H]2C3=CCC4[C@@]5(C)CC[C@H](O)[C@](C)(CO)C5CC[C@@]4(C)[C@]3(C)C[C@@H](O)[C@@]2(CO)[C@@H](O)[C@@H]1O (some centres not stated)	-11.2% (inactive)
O=C(CCc1ccccc1)Nc1cccc(-c2nnc(-c3ccco3)o2)c1	10.8% (inactive)
Cc1ccc(C(=O)Oc2coc(CSc3nnc(NC(=O)c4cccs4)s3)cc2=O)cc1C	0.796% (inactive)
Cc1ccccc1C(=O)Nc1ccccc1Sc1ccccc1	-5.99% (inactive)
O=C(NC(=S)NC1CCCCC1)c1ccc(Cl)cc1	138% (active)
O=C(Cc1ccc(NC(=O)C2CCCN(C(=O)C3CCCCC3)C2)cc1)Nc1cccc(C(=O)N2CCCCC2)c1 (configuration not stated)	2.88% (inactive)
NC(=O)N1CCc2ccccc21	-5.85% (inactive)
O=C(OCc1ccccc1F)c1ccc2c(c1)OCCO2	126% (active)
O=C(Nc1cccc(S(=O)(=O)N2CCCCC2)c1)c1cncc(Br)c1	-5.18% (inactive)
CC(=O)Nc1ccc(NC(=O)COC(=O)C2CCC(C(C)(C)C)CC2)cc1 (configuration not stated)	-0.038% (inactive)
Cc1ccc(CSc2nnc(-c3cnccn3)n2C)cc1	12.1% (inactive)
O=C(NN=Cc1ccc([N+](=O)[O-])cc1)C1CC1	17.3% (inactive)
CC(=O)c1sc(N/N=C/c2ccc(C(C)C)cc2)nc1C	94.8% (active)
O=C1OCC2=C1C(c1ccc(Cl)cc1)c1cc3c(cc1O2)OCO3 (configuration not stated)	3.92% (inactive)
COc1ccc([C@H]2CC(=O)C=C(c3ccc(C)cc3)C2)cc1	18.7% (inactive)
CC1CCN(C(=S)c2ccc(-c3ccc(Cl)cc3Cl)o2)CC1	28% (inactive)
